Laboratory results taken from PubChem BioAssay (NCATS).
Inconclusive results are not listed. Active and inactive are the calls of the source. The call rests on the fitted dose curve; in most records, active means well fitted cell-killing curve with a large enough effect; inconclusive means small, poorly fitted or top-dose-only effect, or effect the other way; inactive means flat fitted curve, though single readings scatter.

Columns and labels:
Experiment in all cases: Primary qHTS to identify gynecologic anti-cancer compounds using libraries of approved drugs and bioactive compounds (AID 1345084); further: nearly all actives have a fitted effect of over 55% in size
C33A = settings: Gynecologic cancer cell panel viability, ATPlite luminescence, 48 h; series mostly up to 57.5 µM
Method in brief: (§1)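 Measured: luminescence after ATPlite addition (15 min, RT). Exposure: 48 h, 37 C, 5% CO2.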

CAOV3 = settings: Gynecologic cancer cell panel viability, ATPlite luminescence, 48 h; series mostly up to 57.5 µM
Method in brief: as §1

CASKI = settings: Gynecologic cancer cell panel viability, ATPlite luminescence, 48 h; series mostly up to 57.5 µM
Method in brief: as §1

Es-2 = settings: Gynecologic cancer cell panel viability, ATPlite luminescence, 48 h; series mostly up to 57.5 µM
Method in brief: as §1

HeLa = settings: Gynecologic cancer cell panel viability, ATPlite luminescence, 48 h; series mostly up to 57.5 µM
Method in brief: as §1

Hek293T = settings: Gynecologic cancer cell panel viability, ATPlite luminescence, 48 h, control line for the selectivity index; series mostly up to 57.5 µM
Method in brief: as §1

JEG-3 = settings: Gynecologic cancer cell panel viability, ATPlite luminescence, 48 h; series mostly up to 57.5 µM
Method in brief: as §1

OV90 = settings: Gynecologic cancer cell panel viability, ATPlite luminescence, 48 h; series mostly up to 57.5 µM
Method in brief: as §1

PA-1 = settings: Gynecologic cancer cell panel viability, ATPlite luminescence, 48 h; series mostly up to 57.5 µM
Method in brief: as §1

SKOV3 = settings: Gynecologic cancer cell panel viability, ATPlite luminescence, 48 h; series mostly up to 57.5 µM
Method in brief: as §1

Tov-21-G = settings: Gynecologic cancer cell panel viability, ATPlite luminescence, 48 h; series mostly up to 57.5 µM
Method in brief: as §1

Tov112D = settings: Gynecologic cancer cell panel viability, ATPlite luminescence, 48 h; series mostly up to 57.5 µM
Method in brief: as §1
On the % scale 0 is the no-effect control and ±100 the full control effect.

C[C@@H](c1ccccc1)N(C(N)=NC#N)c1cccc2ncccc12
inactive: Potency (C33A) | Potency (CAOV3) | outcome (CASKI) | Potency (Es-2) | Potency (HeLa) | Potency (Hek293T) | Potency (JEG-3) | Potency (OV90) | Potency (PA-1) | Potency (SKOV3) | Potency (Tov-21-G) | Potency (Tov112D)

CC(C)C1CCC(C(=O)N[C@@H](Cc2ccccc2)C(=O)O)CC1 (stereo not given in full)
inactive: Potency (C33A) | Potency (CAOV3) | outcome (CASKI) | Potency (Es-2) | Potency (HeLa) | Potency (Hek293T) | Potency (JEG-3) | Potency (OV90) | Potency (PA-1) | Potency (SKOV3) | Potency (Tov-21-G) | Potency (Tov112D)

C=C1CCC2(C(=O)OC3OC(CO)C(O)C(O)C3O)CCC3(C)C(=CCC4C5(C)CCC(OC6OC(CO)C(OC7OC(C)C(O)C(O)C7O)C(OC7OCC(O)C(O)C7O)C6O)C(C)(C)C5CCC43C)C2C1 (stereo not given)
inactive: activity change, negative = cytotoxicity (C33A) 5.83% [at 11.6 µM] | activity change, negative = cytotoxicity (CAOV3) 1.68% [at 11.6 µM] | activity change, negative = cytotoxicity (CASKI) -6.54% [at 11.6 µM] | activity change, negative = cytotoxicity (Es-2) -3.02% [at 11.6 µM] | activity change, negative = cytotoxicity (HeLa) 11.1% [at 11.6 µM] | activity change, negative = cytotoxicity (Hek293T) 6.11% [at 11.6 µM] | activity change, negative = cytotoxicity (JEG-3) 12.2% [at 11.6 µM] | activity change, negative = cytotoxicity (OV90) 9.22% [at 11.6 µM] | activity change, negative = cytotoxicity (PA-1) 18.7% [at 11.6 µM] | activity change, negative = cytotoxicity (SKOV3) 24.5% [at 11.6 µM] | activity change, negative = cytotoxicity (Tov-21-G) 0.21% [at 11.6 µM] | activity change, negative = cytotoxicity (Tov112D) 9.24% [at 11.6 µM]

C[C@@H]1O[C@@H](O[C@H]2[C@H](O)[C@@H](O[C@@H]3O[C@H](CO)[C@H](O)[C@H](O)[C@H]3O)[C@H](O[C@H]3CC[C@@]4(C)C(CC[C@]5(C)C4CC=C4[C@@H]6CC(C)(C)CC[C@]6(C(=O)O[C@@H]6O[C@H](CO)[C@@H](O)[C@H](O)[C@H]6O)CC[C@]45C)C3(C)C)O[C@@H]2C(=O)O)[C@H](O)[C@H](O)[C@H]1O (stereo not given in full)
inactive: activity change, negative = cytotoxicity (C33A) 1.15% [at 11.6 µM] | activity change, negative = cytotoxicity (CAOV3) -1.94% [at 11.6 µM] | activity change, negative = cytotoxicity (CASKI) -5.82% [at 11.6 µM] | activity change, negative = cytotoxicity (Es-2) 2.19% [at 11.6 µM] | activity change, negative = cytotoxicity (HeLa) 1.11% [at 11.6 µM] | activity change, negative = cytotoxicity (Hek293T) -2.99% [at 11.6 µM] | activity change, negative = cytotoxicity (JEG-3) -3.24% [at 11.6 µM] | activity change, negative = cytotoxicity (OV90) 5.7% [at 11.6 µM] | activity change, negative = cytotoxicity (PA-1) 7.27% [at 11.6 µM] | activity change, negative = cytotoxicity (SKOV3) -3.61% [at 11.6 µM] | activity change, negative = cytotoxicity (Tov-21-G) 8.52% [at 11.6 µM] | activity change, negative = cytotoxicity (Tov112D) 3% [at 11.6 µM]

C=C1C[C@]23C[C@@]1(O)CC[C@H]2[C@@]12C=C[C@H](O)[C@@](C)(C(=O)O1)[C@H]2[C@@H]3C(=O)O
inactive: Potency (C33A) | Potency (CAOV3) | outcome (CASKI) | Potency (Es-2) | Potency (HeLa) | Potency (Hek293T) | Potency (JEG-3) | Potency (OV90) | Potency (PA-1) | Potency (SKOV3) | Potency (Tov-21-G) | Potency (Tov112D)

C/C=C(/C)C(=O)O[C@H]1C[C@]2(C)O[C@@H]2[C@@H](OC(C)=O)[C@@]2(C)CC[C@@](O)(C(C)C)[C@H]12
inactive: Potency (C33A) | Potency (CAOV3) | outcome (CASKI) | Potency (Es-2) | Potency (HeLa) | Potency (Hek293T) | Potency (JEG-3) | Potency (OV90) | Potency (PA-1) | Potency (SKOV3) | Potency (Tov-21-G) | Potency (Tov112D)

C/C=C1/C[N+](C)([O-])C2Cc3c([nH]c4ccccc34)C(=O)CC1C2C(=O)OC (stereo not given)
inactive: Potency (C33A) | Potency (CAOV3) | outcome (CASKI) | Potency (Es-2) | Potency (HeLa) | Potency (Hek293T) | Potency (JEG-3) | Potency (OV90) | Potency (PA-1) | Potency (SKOV3) | Potency (Tov-21-G) | Potency (Tov112D)

CC(=O)O[C@H]1[C@H](O[C@H]2CC[C@]34C[C@]35CC[C@]3(C)[C@@H]([C@@]6(C)CC[C@@H](C(C)(C)O)O6)[C@@H](O)C[C@@]3(C)[C@@H]5C[C@H](O[C@@H]3O[C@H](CO)[C@@H](O)[C@H](O)[C@H]3O)[C@H]4C2(C)C)OC[C@@H](OC(C)=O)[C@@H]1O
inactive: Potency (C33A) | Potency (CAOV3) | outcome (CASKI) | Potency (Es-2) | Potency (HeLa) | Potency (Hek293T) | Potency (JEG-3) | Potency (OV90) | Potency (PA-1) | Potency (SKOV3) | Potency (Tov-21-G) | Potency (Tov112D)

COC(=O)C1=CO[C@@H](O[C@@H]2O[C@H](CO)[C@@H](O)[C@H](O)[C@H]2O)C2C1CC(O)C2C (stereo not given in full)
inactive: Potency (C33A) | Potency (CAOV3) | outcome (CASKI) | Potency (Es-2) | Potency (HeLa) | Potency (Hek293T) | Potency (JEG-3) | Potency (OV90) | Potency (PA-1) | Potency (SKOV3) | Potency (Tov-21-G) | Potency (Tov112D)

C[C@H](/C=C/[C@@]1(O)[C@H](C)CC(=O)CC1(C)C)O[C@@H]1O[C@H](CO[C@@H]2OC[C@@H](O)[C@H](O)[C@H]2O)[C@@H](O)[C@H](O)[C@H]1O
inactive: Potency (C33A) | Potency (CAOV3) | outcome (CASKI) | Potency (Es-2) | Potency (HeLa) | Potency (Hek293T) | Potency (JEG-3) | Potency (OV90) | Potency (PA-1) | Potency (SKOV3) | Potency (Tov-21-G) | Potency (Tov112D)

N#CC1C(=O)N=C(c2cc(Cl)ccc2O)C=C1c1cc(OCc2ccccc2)cc(OCc2ccccc2)c1 (stereo not given)
inactive: Potency (C33A) | Potency (CAOV3) | outcome (CASKI) | Potency (Es-2) | Potency (HeLa) | Potency (Hek293T) | Potency (JEG-3) | Potency (OV90) | Potency (PA-1) | Potency (SKOV3) | Potency (Tov-21-G) | Potency (Tov112D)

C=C1CCC[C@]2(C)CC[C@@](O)(C(=C)C(=O)O)C[C@@H]12
inactive: Potency (C33A) | Potency (CAOV3) | outcome (CASKI) | Potency (Es-2) | Potency (HeLa) | Potency (Hek293T) | Potency (JEG-3) | Potency (OV90) | Potency (PA-1) | Potency (SKOV3) | Potency (Tov-21-G) | Potency (Tov112D)

C/C=C1/[C@H](O[C@@H]2O[C@H](CO)[C@@H](O)[C@H](O)[C@H]2O)OC=C2C(=O)O[C@@H]3C[C@@H](C(C)CO)[C@H](COC(=O)C[C@H]21)[C@H]3C (stereo not given in full)
inactive: Potency (C33A) | Potency (CAOV3) | outcome (CASKI) | Potency (Es-2) | Potency (HeLa) | Potency (Hek293T) | Potency (JEG-3) | Potency (OV90) | Potency (PA-1) | Potency (SKOV3) | Potency (Tov-21-G) | Potency (Tov112D)

COc1ccc(NC(=O)c2ccc(-c3ccc(C(N)=O)cc3C)cc2)cc1N1CCN(C)CC1
inactive: Potency (C33A) | Potency (CAOV3) | outcome (CASKI) | Potency (Es-2) | Potency (HeLa) | Potency (Hek293T) | Potency (JEG-3) | Potency (OV90) | Potency (PA-1) | Potency (SKOV3) | Potency (Tov-21-G) | Potency (Tov112D)

C[C@@H]1O[C@@H](O[C@H]2[C@@H]3C=CO[C@@H](O[C@@H]4O[C@H](CO)[C@@H](O)[C@H](O)[C@H]4O)[C@@H]3[C@@]3(CO)O[C@@H]23)[C@H](O)[C@H](OC(=O)/C=C/c2ccc(O)cc2)[C@H]1OC(=O)/C=C/c1ccc(O)cc1
inactive: Potency (C33A) | Potency (CAOV3) | outcome (CASKI) | Potency (Es-2) | Potency (HeLa) | Potency (Hek293T) | Potency (JEG-3) | Potency (OV90) | Potency (PA-1) | Potency (SKOV3) | Potency (Tov-21-G) | Potency (Tov112D)
